PubChem BioAssay (NCI)
Compounds without any hit were thinned out: in the full panel of roughly 79,000, 15% have a hit. Activity calls are given as the source filed them. No stated cut-off is given here; in the data, active means growth inhibition above about 70%; inactive means the rest.

Columns and labels:
[1] = NCI Yeast Anticancer Drug Screen. Data for the rad52 strain (AID 147);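 further: 0% = growth of vehicle-treated control cultures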; settings: S. cerevisiae rad52 mutant growth inhibition, stronger effect = higher value
Summary of the method: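 DNA repair-defective yeast; compound exposure; growth scored against vehicle controls.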

[2] = NCI Yeast Anticancer Drug Screen. Data for the wt1 strain (AID 149);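 further: 0% = growth of vehicle-treated wt1 cultures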; settings: S. cerevisiae wt1 strain (SPY 50644) growth inhibition, stronger effect = higher value
Summary of the method: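 Each compound is tested on wt1 yeast and the loss of growth versus vehicle gives the inhibition value.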

[3] = NCI Yeast Anticancer Drug Screen. Data for the rad50EPP+ strain (AID 151);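 further: 0% = growth of vehicle-treated control cultures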; settings: S. cerevisiae rad50 mutant strain, stronger effect = higher value
Summary of the method: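 rad50EPP+ yeast treated with test compounds. Readout: growth vs vehicle control.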

[4] = NCI Yeast Anticancer Drug Screen. Data for the mgt1 strain (AID 153); settings: S. cerevisiae mgt1 mutant growth inhibition, stronger effect = higher value
Summary of the method: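 Growth inhibition relative to vehicle controls was scored for the mgt1 yeast strain after compound exposure.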

[5] = NCI Yeast Anticancer Drug Screen. Data for the rad50 strain (AID 155);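 further: 0% = growth of vehicle-only cultures of the same strain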; settings: S. cerevisiae rad50 strain growth inhibition, stronger effect = higher value
Summary of the method: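 Vehicle-treated cultures provide the reference for the growth inhibition reported for compound-exposed, repair-deficient yeast.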

[6] = NCI Yeast Anticancer Drug Screen. Data for the mec2-1 strain (AID 157); settings: S. cerevisiae mec2-1 strain, stronger effect = higher value
Summary of the method: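 Growth inhibition is read against vehicle-treated controls after compound exposure of the mec2-1 yeast strain, which is defective in DNA damage repair or cell cycle control.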

[7] = NCI Yeast Anticancer Drug Screen. Data for the rad14 strain (AID 159);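 further: 0% = growth of vehicle-treated control cultures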; settings: S. cerevisiae rad14 strain growth inhibition, stronger effect = higher value
Summary of the method: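 Inhibition of growth is reported for a repair-deficient yeast mutant following compound treatment, calculated relative to cultures that received vehicle.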

[8] = NCI Yeast Anticancer Drug Screen. Data for the sgs1 mgt1 strain (AID 161);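 further: 0% = growth of cultures given vehicle only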; settings: S. cerevisiae sgs1 mgt1 strain, stronger effect = higher value
Summary of the method: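 This yeast growth screen uses a strain with defined DNA-repair lesions; compound-treated growth is compared with vehicle-treated growth.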

[9] = NCI Yeast Anticancer Drug Screen. Data for the CLN2oe strain (AID 163);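 further: 0% = growth of vehicle-only control cultures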; settings: S. cerevisiae CLN2oe strain, stronger effect = higher value
Summary of the method: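 Compound-treated yeast; growth vs vehicle ctrl = % inhibition. Genetically altered strain (cell-cycle control).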

[10] = NCI Yeast Anticancer Drug Screen. Data for the cln2 rad14 strain (AID 165);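 further: 0% = growth equal to vehicle treated cultures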; settings: S. cerevisiae cln2 rad14 strain, stronger effect = higher value
Summary of the method: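 Growth inhibition, relative to vehicle-treated controls, is the read-out. The test organism is a yeast strain with defined genetic alterations, cln2 rad14.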

[11] = NCI Yeast Anticancer Drug Screen. Data for the bub3 strain (AID 167); settings: S. cerevisiae bub3 mutant strain, stronger effect = higher value
Summary of the method: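 Mutant yeast screening strain plus compound; vehicle-treated cultures serve as the 0% inhibition reference.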

[12] = NCI Yeast Anticancer Drug Screen. Data for the mlh1 strain (AID 171);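 further: 0% = growth of vehicle-treated control cultures of the same strain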; settings: S. cerevisiae mlh1 strain growth inhibition, stronger effect = higher value
Summary of the method: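 Compounds are applied to a genetically altered yeast strain, and its growth is compared with that of vehicle-treated cultures to give percent inhibition.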

[13] = NCI Yeast Anticancer Drug Screen. Data for the mlh1 rad18 strain (AID 175); settings: S. cerevisiae mlh1 rad18 strain growth inhibition, stronger effect = higher value
Summary of the method: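 Cells of a genetically altered yeast strain, deficient in DNA damage repair, were treated with compound. Their growth was then compared with that of vehicle-treated cultures to give inhibition.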

[14] = NCI Yeast Anticancer Drug Screen. Data for the rad18 strain (AID 177); settings: S. cerevisiae rad18 mutant growth inhibition, stronger effect = higher value
Summary of the method: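 Compounds are applied to a repair-deficient yeast strain, and growth is compared with that of vehicle-treated cultures to give percent inhibition.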

[15] = at 5.0 µM (retest, dose inferred, filed as 0.5)
[16] = at 50.0 µM (retest, dose inferred, filed as 5.0)

Measured: growth inhibition

Fc1ccc(Nc2ccc3ccccc3c2)cc1
inactive: [1]; at 1.2 µM -1% | [1]; at 3.7 µM -2% | [1]; at 11.0 µM -3% | [1]; at 33.0 µM 17% | [2]; at 1.2 µM -1% | [2]; at 3.7 µM 0% | [2]; at 11.0 µM -2% | [2]; at 33.0 µM 21% | [2]; at 100.0 µM 41% | [3]; at 1.2 µM -3% | [3]; at 3.7 µM -3% | [3]; at 11.0 µM -1% | [3]; at 33.0 µM 4% | [3]; at 100.0 µM 7% | [4]; at 1.2 µM -2% | [4]; at 3.7 µM -1% | [4]; at 11.0 µM -2% | [4]; at 33.0 µM 54% | [5]; at 1.2 µM -6% | [5]; at 3.7 µM -48% | [5]; [15] -1% | [5]; at 11.0 µM 8% | [5]; at 33.0 µM 4% | [5]; [16] 64% | [6]; at 1.2 µM -1% | [6]; at 3.7 µM 0% | [6]; [15] -2% | [6]; at 11.0 µM -3% | [6]; at 33.0 µM 25% | [7]; at 1.2 µM -1% | [7]; at 3.7 µM 2% | [7]; at 11.0 µM 2% | [7]; at 33.0 µM 55% | [8]; [15] -4% | [9]; at 1.2 µM 2% | [9]; at 3.7 µM -2% | [9]; at 11.0 µM -1% | [9]; at 33.0 µM -11% | [9]; at 100.0 µM 44% | [10]; [15] -3% | [10]; [16] 67% | [11]; at 1.2 µM 0% | [11]; at 3.7 µM -7% | [11]; [15] 0% | [11]; at 11.0 µM -6% | [11]; at 33.0 µM -9% | [11]; [16] 12% | [12]; at 1.2 µM 0% | [12]; at 3.7 µM 0% | [12]; at 11.0 µM -2% | [12]; at 33.0 µM 44% | [13]; [15] -3% | [13]; [16] 69% | [14]; at 1.2 µM 0% | [14]; at 3.7 µM 1% | [14]; at 11.0 µM 0% | [14]; at 33.0 µM -1%
active: [1]; at 100.0 µM 78% | [4]; at 100.0 µM 94% | [5]; at 50.0 µM 91% | [5]; at 100.0 µM 89% | [6]; [16] 84% | [6]; at 50.0 µM 90.2% | [6]; at 100.0 µM 93% | [7]; at 100.0 µM 97% | [8]; [16] 86% | [8]; at 50.0 µM 91.2% | [10]; at 50.0 µM 92.1% | [11]; at 50.0 µM 92.8% | [11]; at 100.0 µM 88% | [12]; at 100.0 µM 90% | [13]; at 50.0 µM 93.5% | [14]; at 100.0 µM 91%
